In the library only some 2.2% were active in any assay of this set; here they are far more common.
GASC-1 inh = inhibitors of GASC-1 histone demethylase, primary screen, biochemical, fluorescence, DELFIA europium; GST-JMJD2C(1-420) H3K9me3 demethylation; Lysine-specific demethylase 4C (Homo sapiens), Q9H3R0; 330,000 compounds, 0.069% hits; inhibition, % at 2.35 µM;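 active means more than half of a compound's replicate wells show inhibition beyond 50%, single wells judged on their own value; inconclusive means some, but no more than half, of replicates pass 50% inhibition; inactive means no replicate passes 50% inhibition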;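 further: signal counts dimethyl H3K9 product captured on neutravidin plate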
HTR2A ag = mouse Htr2a agonists via beta-arrestin recruitment, primary screen, cell-based, luminescence | activation, % at 7.6 µM | 5-hydroxytryptamine receptor 2A (Mus musculus), P35363 | CHO-K1 mHTR2A beta-arrestin complementation; percent of 30 µM serotonin response | AID 624169, 2012 | 360,000 compounds, 0.66% hits;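 active means activation above a run cutoff, the mean activation of all tested compounds plus 3 SD, cut at about 14% in these data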
V-ATPase pHluor = regulators of yeast V-ATPase proton pumping, primary screen, pHLuorin cytosolic pH fluorescence. response, % at 10 µM. 350,000 compounds, 0.37% hits. S. cerevisiae. AID 504577, 2011; in the data active means response mostly above about 7.3%, no sharp cut-off; inactive means mostly below about 5.4%; further: actives read high
VLA-4 inh = inhibition in human VLA-4 binding assay, primary screen, VLA-4 allosteric modulator project, MLPCN library, flow cytometry, VLA-4 expressing cells. Integrin alpha-4 (Homo sapiens), P13612. ligand binding flow cytometry. inhibition, % (about 7 µM as worked out from the volumes in the protocol). 330,000 compounds, 0.2% hits; in the data active means inhibition above about 50%
Target sequence (P13612 whole entry, looked up): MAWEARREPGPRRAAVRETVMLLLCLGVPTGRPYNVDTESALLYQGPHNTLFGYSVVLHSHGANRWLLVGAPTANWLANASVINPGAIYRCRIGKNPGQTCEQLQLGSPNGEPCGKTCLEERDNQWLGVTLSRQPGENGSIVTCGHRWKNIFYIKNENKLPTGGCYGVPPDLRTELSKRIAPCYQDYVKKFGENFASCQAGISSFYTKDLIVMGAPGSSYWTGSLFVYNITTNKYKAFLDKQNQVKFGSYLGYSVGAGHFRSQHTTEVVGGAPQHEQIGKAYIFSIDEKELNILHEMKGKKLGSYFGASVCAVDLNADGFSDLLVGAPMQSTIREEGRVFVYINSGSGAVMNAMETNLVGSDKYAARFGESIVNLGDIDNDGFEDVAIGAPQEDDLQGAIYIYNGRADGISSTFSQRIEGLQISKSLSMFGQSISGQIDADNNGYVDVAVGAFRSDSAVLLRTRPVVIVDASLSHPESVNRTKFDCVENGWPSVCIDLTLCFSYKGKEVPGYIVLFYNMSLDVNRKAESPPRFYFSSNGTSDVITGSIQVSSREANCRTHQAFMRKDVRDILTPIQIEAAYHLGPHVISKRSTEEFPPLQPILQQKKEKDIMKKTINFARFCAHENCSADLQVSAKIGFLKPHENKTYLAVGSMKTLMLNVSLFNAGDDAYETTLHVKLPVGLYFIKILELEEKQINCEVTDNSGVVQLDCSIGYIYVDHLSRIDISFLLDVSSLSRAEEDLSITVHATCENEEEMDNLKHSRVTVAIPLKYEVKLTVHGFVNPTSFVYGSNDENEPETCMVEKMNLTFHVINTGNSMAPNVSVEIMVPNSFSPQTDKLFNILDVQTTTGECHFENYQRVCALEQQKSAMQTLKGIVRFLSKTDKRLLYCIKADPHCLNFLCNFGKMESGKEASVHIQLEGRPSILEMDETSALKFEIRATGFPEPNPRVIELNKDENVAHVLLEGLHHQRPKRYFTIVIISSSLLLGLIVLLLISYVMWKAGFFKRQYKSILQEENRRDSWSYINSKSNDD
MEX-5 binding = MEX-5 zinc finger RNA-binding disruptors – biochemical, C. elegans, fluorescence polarization, MLPCN library, primary screen; MEX-5/FITC-TCR2 RNA binding; active compounds read low; activity score (negative = inhibition of binding), % at 10 µM; 300,000 compounds, 0.38% hits;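 active means inhibition past about -25% in most replicates, and total fluorescence under double the plate's negative control median, limit read from the data; inconclusive means replicates evenly split on the limit, or fluorescence at least double controls; inactive means too little inhibition in most replicates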
Granule exo inh = LAMP-1 surface exposure blockers, TALL-104 cells – cell-based, flow cytometry, MLPCN library, primary screen | TALL-104 LAMP-1 surface exposure; cells stimulated with thapsigargin and PMA | inhibition, % at 10 µM | 360,000 compounds, 0.66% hits | AID 651702, 2012;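 active means inhibition above about 55%, limit read from the data; inconclusive means no clear call, values can overlap the other calls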
Exocytosis CP01 = inhibitors of lytic granule exocytosis, confirmation, TALL-104 cells, flow cytometry, Cherry Pick01. AID 651954, 2012. 1,500 compounds, 11% hits. shares compounds with Granule exo inh. LAMP-1 externalization; stimulated with PMA plus thapsigargin. inhibition, % at 10 µM; in the data active means inhibition above about 60%
Hits are given with their value; . = inactive; ? = inconclusive; / = not tested or not shown.

SMILES	GASC-1 inh	HTR2A ag	V-ATPase pHluor	VLA-4 inh	MEX-5 binding	Granule exo inh	Exocytosis CP01
O=C(CN1CCN(C(C(=O)Nc2cc(C(F)(F)F)ccc2Cl)c2ccccc2)CC1)NC1CC1 (stereo not given)	/	.	.	/	/	79.8	.
CC(=O)OCCCN(C)CC/C=C1/c2ccccc2CSc2ccccc21	.	.	.	.	.	61.7	.
CCOC(=O)c1c(C)[nH]c(C(=O)OCC(=O)c2ccccc2)c1C	.	.	.	.	.	.	/
Cc1cccc(S(=O)(=O)Nc2ccc(-c3nc4ccc(C)cc4s3)cc2)c1	.	.	.	.	.	75	.
COc1ccccc1-c1ncn(Cc2cccc(-c3ccccc3)c2)c1-c1ccco1	/	.	/	/	/	.	/
O=C1/C(=C\c2cccs2)Sc2ccc3ccccc3c21	.	.	.	.	.	85	.
COc1ccc(NC2SC(=O)N(C)C2=O)cc1 (stereo not given)	.	.	.	.	.	.	/
CCOC(=O)C1CCCN(C(=O)COc2ccc(C(C)(C)C)cc2)CC1 (stereo not given)	/	.	/	/	/	.	/
CCc1ccc(N(C(C)=O)C2C=CS(=O)(=O)C2)cc1 (stereo not given)	.	.	.	.	.	75.4	.
CCN(CC)C(=O)C1=C(C)N(Cc2ccccc2)C(=O)C(CC(=O)NCCCN(C)C)C1 (stereo not given)	/	.	.	/	/	.	/
COc1ccc(C2=CC(=O)CC(C)(C)C2)cc1OC	.	.	.	.	/	.	/
CNc1nc(-c2cccc(C(=O)N(C)C)c2)cn2ccnc12	/	.	/	/	/	.	/
CCN1CCN(c2ccc(NC(=O)CCc3c(C)nc4c(-c5ccccc5)c(C)nn4c3C)cc2)CC1	.	.	.	.	.	56.1	.
COc1cc(CNC(C)c2ccccc2)cc(Br)c1OCc1ccccc1 (stereo not given)	.	.	.	.	.	87.7	.
COCCCNC(=S)N1CCN(c2nc(C)nc3sc4c(c23)CCCC4)CC1	.	.	.	.	.	66	.
COc1ccc(CCN2C(=O)c3ccccc3NC2c2cc(Cl)c(O)c(OC)c2)cc1 (stereo not given)	.	.	.	.	.	76.6	.
CCN(CC)C(=O)c1c(Cl)nc(C)c([N+](=O)[O-])c1C	.	.	.	.	.	.	/
O=S(=O)(c1ccc(-c2ccon2)s1)N1CCN(c2ccncc2)CC1	.	/	/	.	.	/	/
C[C@H](CO)N1C[C@H](C)[C@@H](CN(C)S(C)(=O)=O)Oc2ccc(N(C)C)cc2C1=O	.	.	.	.	/	60	.
COC(=O)[C@H](Cc1c[nH]c2ccccc12)NC(=O)Cc1c[nH]c2ccccc12	.	.	.	.	.	66	.
COC(=O)c1sccc1NC(=O)CC1C(=O)NCCN1C(=O)c1ccc(F)cc1 (stereo not given)	.	.	.	.	.	.	/
CC1CCc2nn(CC(=O)NCCCN3CCCC3=O)cc2C1 (stereo not given)	.	.	.	.	.	.	/
CN(C)S(=O)(=O)c1cccc(NC(=O)c2ccc(COc3ccccc3)cc2)c1	.	.	.	.	.	58.1	.
CCOC(=O)c1c(NC(=O)CSc2nnnn2-c2ccccc2OCC)sc2c1CC(C)(C)NC2(C)C	.	.	.	.	.	65	63
Nc1nnc(SCC(=O)c2ccc([N+](=O)[O-])cc2)s1	.	.	.	.	.	.	/
SMILES	GASC-1 inh	HTR2A ag	V-ATPase pHluor	VLA-4 inh	MEX-5 binding	Granule exo inh	Exocytosis CP01
CCc1ccc(NC(=O)CSc2nc3ccccc3c(=O)n2CCCC(=O)NCCCN2CCOCC2)cc1	.	.	.	.	.	63	.
CN(C)CCNC(=O)c1cccc2nc3c(ccc4ccccc43)nc12	/	.	.	/	/	62.1	.
COc1ccc(-c2cc3nc(NCC4CCCCC4)n(C)c(=O)c3s2)cc1OC	/	.	/	/	/	.	/
COc1ccccc1CNc1nc(NCc2ccc3occc3c2)c2sccc2n1	/	.	/	/	/	92.8	89.9
CCCCC[C@H](C)N1C[C@H](COCc2ccccc2)Oc2cc(N3CCC[C@H]3COC)ccc2S1(=O)=O	/	.	/	/	/	.	/
CCOC(=O)c1c(CSc2ccccc2)n(C)c2ccc(O)c(CN3CCN(C)CC3)c12	.	.	.	.	.	59.1	.
Cc1ccc2nc(-c3ccc(NC(=O)CNC4CC4)cc3)sc2c1	.	.	.	/	.	74	.
CN(CCC#N)C(=O)COC(=O)c1cc(Cl)cc(Cl)c1N	.	.	.	.	.	.	/
CC1CCCN(CCOc2cccc(Oc3ccccc3)c2)C1 (stereo not given)	.	.	.	.	.	60.0	.
CCOC(=O)c1c(NC(=O)COc2ccccc2OCC)sc2c1CC(C)(C)NC2(C)C	.	.	.	.	.	68	100
O=C(O)CCC(=O)N1CCN(Cc2ccc3c(c2)OCO3)CC1	.	.	.	.	.	.	/
COC(=O)Nc1ncc(CN2CCc3ccccc3C2)s1	.	.	.	.	.	.	/
O=C(Nc1cccnc1)c1cc(-c2ccccc2)on1	.	.	.	.	.	.	/
OC(c1ccc(-c2ccccc2)cc1)c1ncc(-c2cccc(F)c2)[nH]1 (stereo not given)	/	.	/	/	/	.	/
Cc1ccccc1OCCC(=O)Nc1ccc(N2CCOCC2)cc1N1CCOCC1	.	.	.	.	.	.	/
O=C(NCCCN1CCOCC1)c1ccc(/C=C2\Oc3ccccc3N(Cc3ccccc3F)C2=O)cc1	.	.	.	.	.	63	.
CCC(=O)NCCc1cc2ccc(C)c(C)c2[nH]c1=O	.	.	.	.	.	.	/
O=C(CN1CCN(c2ncccn2)CC1)NCc1ccc2c(c1)OCO2	.	.	.	.	.	.	/
CN(C)CCN(C(=O)/C=C/c1cccs1)c1nc2ccc(Br)cc2s1	.	.	.	.	.	.	/
O=C(N/N=C/c1cc(O)ccc1Br)c1cccnc1	.	.	.	.	.	.	/

Assay outcomes: PubChem, several laboratories
